aDG glyco up: activators of alpha-DG glycosylation, primary screen, uHTS, Pro5-aDG cells, AlphaScreen; alpha-DG glycosylation AlphaScreen (IIH6); 0% Pro5, 100% B10-LARGE cell signal; activation, % at 10 µM; hit rate 0.22% among 360,000; AID 624168, 2012;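 active means activation of at least 8% versus controls, or a plate z-score of at least 8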;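 further: Pro5 are CHO cells carrying HIG-tagged alpha-DG that lacks glycosylation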
ADAM10 inh: human ADAM10 inhibitors, primary screen, biochemical, QFRET, HTS. recombinant ADAM10, EDANS/DABCYL FRET peptide cleavage, 3 h. AID 720582, 2013. hit rate 0.62% among 370,000. inhibition, % at 7 µM;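 active means inhibition above a per-campaign cutoff equal to the mean of compounds falling between control-based bounds plus 3 SD, cut at about 20% in these data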;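 further: 0% = DMSO wells while the 100% control is not disclosed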
GRIN3A LBD mod: binders of NR3A ligand-binding domain, primary screen, biophysical, differential scanning fluorimetry, uHTS; Glutamate receptor ionotropic, NMDA 3A (GRIN3A) ligand-binding domain; NR3A LBD differential scanning fluorimetry, Tm shift; 0% = protein alone, 100% = glycine-bound protein; Tm shift relative to glycine control, % at 25 µM; hit rate 2.5% among 340,000; AID 1259313, 2017;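 active means melting temperature shift of at least 10% of the positive control shift, at one fixed dose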
FAS TE block: FAS thioesterase domain inhibitors, primary screen, biochemical, fluorescence intensity, uHTS. recombinant FAS-TE, OMFH fluorogenic substrate, fluorescence endpoint. inhibition, % at 15 µM. hit rate 0.67% among 360,000. AID 602261, 2012;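 active means compounds whose normalised, plate-corrected inhibition of enzyme fluorescence in the single-dose primary screen is 50% or more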;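 further: 0% = DMSO with enzyme and 100% = substrate without enzyme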
ADAM17 inh: ADAM17 inhibitors, primary screen, biochemical, QFRET; Disintegrin and metalloproteinase domain-containing protein 17 (Homo sapiens), P78536; recombinant ADAM17, EDANS/DABCYL FRET peptide cleavage; inhibition, % at 6.95 µM; hit rate 0.83% among 370,000; AID 720648, 2013;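 active means inhibition above the mean of compounds lying between control limits plus 3 SD, set per campaign, cut at about 8.5% in these data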;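 further: 0% = DMSO-only wells as the low control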
Target sequence (P78536 215-824 limits assumed): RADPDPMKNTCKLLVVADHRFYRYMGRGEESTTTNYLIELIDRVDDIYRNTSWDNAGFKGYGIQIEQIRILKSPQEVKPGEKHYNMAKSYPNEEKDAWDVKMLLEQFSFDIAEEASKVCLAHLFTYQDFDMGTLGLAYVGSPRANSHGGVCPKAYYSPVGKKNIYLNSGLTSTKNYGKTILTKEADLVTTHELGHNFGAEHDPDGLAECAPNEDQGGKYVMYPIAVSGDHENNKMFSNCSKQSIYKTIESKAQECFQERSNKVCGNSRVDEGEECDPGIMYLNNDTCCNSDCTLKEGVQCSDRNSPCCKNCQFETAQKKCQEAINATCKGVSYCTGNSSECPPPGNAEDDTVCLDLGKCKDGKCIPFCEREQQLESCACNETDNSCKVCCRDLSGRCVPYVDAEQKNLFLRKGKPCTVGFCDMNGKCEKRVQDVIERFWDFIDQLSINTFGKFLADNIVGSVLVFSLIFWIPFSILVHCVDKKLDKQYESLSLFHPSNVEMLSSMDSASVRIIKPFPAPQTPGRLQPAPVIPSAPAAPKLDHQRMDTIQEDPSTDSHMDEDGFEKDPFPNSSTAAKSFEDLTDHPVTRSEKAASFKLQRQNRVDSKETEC
Active calls of the source: *. Only some compounds are listed: those with a hit (about 4% of all), similar ones and a draw of the others.

What do the screens show for `CN(C)c1ccc(C(CC(=O)c2ccccc2)C2CCCCC2=O)cc1` (configuration not stated)?
aDG glyco up: 0; ADAM10 inh: -3; GRIN3A LBD mod: -3; FAS TE block: 6; ADAM17 inh: -1

What do the screens show for `O=C1/C(=C/c2ccccc2)Oc2cc(OC(=O)N3CCOCC3)ccc21`?
aDG glyco up: 1; ADAM10 inh: -9; GRIN3A LBD mod: 20*; FAS TE block: -10; ADAM17 inh: -3

Results for CC(C)=CCc1c(O)cc(O)c2c(=O)c(O[C@@H]3O[C@@H](C)[C@H](O)[C@@H](O)[C@H]3O)c(-c3ccc(O)cc3)oc12 ?
aDG glyco up: -1; GRIN3A LBD mod: -3; FAS TE block: -1

Results for C[C@H](CO)N1C[C@H](C)[C@@H](CN(C)C(=O)Nc2ccc3c(c2)OCO3)Oc2c(NC(=O)Nc3ccc4c(c3)OCO4)cccc2C1=O ?
aDG glyco up: 0; ADAM10 inh: 0; GRIN3A LBD mod: -39; FAS TE block: 55*; ADAM17 inh: 0

Results for CCCCNc1ccc2c3c(cccc13)C(=O)N(CCCC)C2=O ?
aDG glyco up: 2; ADAM10 inh: -26; GRIN3A LBD mod: 11*; FAS TE block: -152; ADAM17 inh: -12

Results for C#CCOCCOCCOCCNc1nc(N2CCOCC2)nc(N2CCN(C(=O)CCCCCCCCCCNC(=O)[C@@H]([C@H](C)CC)n3cc(CCCCCN)nn3)CC2)n1 ?
aDG glyco up: 0; ADAM10 inh: 3; GRIN3A LBD mod: 2; FAS TE block: -8; ADAM17 inh: -4

How did CC(=O)Nc1ccc(S(=O)(=O)N2CCCN(S(=O)(=O)c3ccc(NC(C)=O)cc3)CC2)cc1 do in these assays?
aDG glyco up: 0; ADAM10 inh: 4; GRIN3A LBD mod: 11*; FAS TE block: 1; ADAM17 inh: 2

Results for COc1ccc(Cc2c(N)nc(C)nc2N)cc1 ?
aDG glyco up: 0; ADAM10 inh: 6; GRIN3A LBD mod: 0; FAS TE block: -1; ADAM17 inh: -1

Results for CCOC(=O)C1=C(C)NC(SCC(=O)OC)=C(C#N)C1c1ccc(C(=O)OC)cc1 (configuration not stated) ?
aDG glyco up: 0; ADAM10 inh: -8; GRIN3A LBD mod: 0; FAS TE block: 16; ADAM17 inh: -1

How did CC1CCN(CCCNS(=O)(=O)c2ccc3c(c2)CCN3C(=O)C2CC2)CC1 do in these assays?
aDG glyco up: 1; ADAM10 inh: 6; GRIN3A LBD mod: 1; FAS TE block: -10; ADAM17 inh: 4

How did O=C1C=C(c2ccc(-c3ccccc3)cc2)C[C@@H](c2ccc(Cl)cc2)C1 do in these assays?
aDG glyco up: 0; ADAM10 inh: -13; GRIN3A LBD mod: 1; FAS TE block: 29; ADAM17 inh: -4

Results for COc1cc2c(cc1NC(=O)c1ccc3c(c1)OCO3)oc1ccccc12 ?
aDG glyco up: 0; ADAM10 inh: -1; GRIN3A LBD mod: 26*; FAS TE block: 31; ADAM17 inh: -2

How did Cc1noc(NS(=O)(=O)c2ccc(NC(=O)CCN3C(=O)c4ccccc4C3=O)cc2)c1C do in these assays?
aDG glyco up: 0; ADAM10 inh: 6; GRIN3A LBD mod: 14*; FAS TE block: -6; ADAM17 inh: -3

How did COc1ccccc1/C=C1\SC(=S)N(CCC(=O)NCCc2ccc(O)cc2)C1=O do in these assays?
aDG glyco up: 0; ADAM10 inh: -6; GRIN3A LBD mod: -1; FAS TE block: 46; ADAM17 inh: -3

What do the screens show for `O=c1c2ccccc2oc2ccc(-c3ccc4[nH]ccc4c3)cc12`?
aDG glyco up: 0; ADAM10 inh: 14; GRIN3A LBD mod: 18*; FAS TE block: 23; ADAM17 inh: 4

What do the screens show for `CCCN(CCC)Cc1c(C(=O)N/N=C/c2cccs2)nnn1-c1nonc1N`?
aDG glyco up: 0; ADAM10 inh: 5; GRIN3A LBD mod: -13; FAS TE block: 8; ADAM17 inh: 4

Results for O=[N+]([O-])c1ccc(N/N=C/c2ccc[nH]2)cc1 ?
aDG glyco up: 1; ADAM10 inh: 7; GRIN3A LBD mod: 25*; FAS TE block: -7; ADAM17 inh: 3

What do the screens show for `Cc1ccccc1Cn1c(C)c(C(=O)N(C)Cc2ccc(F)cc2)sc1=O`?
aDG glyco up: 0; ADAM10 inh: 0; FAS TE block: 0; ADAM17 inh: -1

Results for COc1cc(/C=N/NC(=O)Cc2csc(N3CCOCC3)n2)cc(OC)c1O ?
aDG glyco up: 0; ADAM10 inh: -45; GRIN3A LBD mod: 15*; FAS TE block: -6; ADAM17 inh: -10

What do the screens show for `CC1(C(=O)Nc2ccc3c(c2)OCCO3)CCN1C(=O)CC1CCCC1` (configuration not stated)?
aDG glyco up: 0; ADAM10 inh: -1; FAS TE block: -6; ADAM17 inh: -3

How did C[C@]12c3[nH]c4ccc(Cl)cc4c3CCN1C(=O)[C@@H](CC(=O)NCCN1CCOCC1)C[C@@H]2C(=O)N1CCOCC1 do in these assays?
aDG glyco up: 0; ADAM10 inh: -3; GRIN3A LBD mod: 1; FAS TE block: -12; ADAM17 inh: -4

How did O=C(O)c1ccc(N/N=C/C=C/c2ccc([N+](=O)[O-])o2)cc1 do in these assays?
aDG glyco up: 0; ADAM10 inh: 4; GRIN3A LBD mod: 12*; FAS TE block: -33; ADAM17 inh: 5

What do the screens show for `COc1cc(/C=C2\SC(=N)N(c3ccc4c(c3)OCO4)C2=O)cc(OC)c1O`?
aDG glyco up: 0; ADAM10 inh: -5; GRIN3A LBD mod: 11*; FAS TE block: 8; ADAM17 inh: -1

What do the screens show for `CCOC(=O)c1ccc(NC(=O)CCNC(=O)c2ccc([N+](=O)[O-])cc2)cc1`?
aDG glyco up: 0; ADAM10 inh: -5; GRIN3A LBD mod: -6; FAS TE block: 50; ADAM17 inh: -5

Results for CC(=O)Oc1cc(OC(C)=O)c2c(C)cc(=O)oc2c1 ?
aDG glyco up: 1; ADAM10 inh: inactive; GRIN3A LBD mod: 1; FAS TE block: -7; ADAM17 inh: inactive

Results for COc1cc(NS(=O)(=O)N2CCCC2)cc(OC)c1OC ?
aDG glyco up: 0; ADAM10 inh: 7; GRIN3A LBD mod: 15*; FAS TE block: 7; ADAM17 inh: -1

What do the screens show for `Cc1ccc2nc(-c3ccc(SCC(=O)Nc4nnc(C)s4)nc3)[nH]c2c1`?
aDG glyco up: 0; ADAM10 inh: -168; GRIN3A LBD mod: 24*; FAS TE block: -4; ADAM17 inh: -60

What do the screens show for `Cc1cccc(C)c1NC(=O)CN(C)C(=O)Cc1cccc(C(F)(F)F)c1`?
aDG glyco up: 0; ADAM10 inh: 3; GRIN3A LBD mod: 12*; FAS TE block: -2; ADAM17 inh: -1

How did C=C(C)CNC(=S)NNC(=O)CCn1c2cc(Cl)ccc2c2ccc(Cl)cc21 do in these assays?
aDG glyco up: 0; ADAM10 inh: 2; GRIN3A LBD mod: 16*; FAS TE block: 8; ADAM17 inh: 5

Screening results as filed in PubChem BioAssay.
